Test results taken from PubChem BioAssay AID1159580 (chemical genetic matrix, 2015).
Among all 5,500 compounds or so, about 2,000 (36%) were called active. Roughly 18% stayed inconclusive and do not appear here. Cut-off read from the data, not from the text of the source: active = normalized growth mostly below about 0.91 (no sharp cut-off); inconclusive = no clear call, values can overlap the other calls; inactive = mostly above about 0.92. The list shows a part of the results.

Assay: chemical genetic growth profiling, strain panel (AID 1159580);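 note: tested at 20 µM; growth read once vehicle control cultures reached saturation at 30 °C; 1 = growth at the plate median or of vehicle wells; lower values mean less growth of the strain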
Settings: growth OD

Measured: normalized growth

O=C(O)CCC1NCC2CC1CN1CCCCC21 (configuration not stated)
inactive: S. cerevisiae deletion strains, locus YJR075W, strain HOC1, active compounds read low 1.01 | S. cerevisiae deletion strains, locus YKL009W, strain mrt4, active compounds read low 1.02 | S. cerevisiae deletion strains, locus YKL068W, active compounds read low 1 | S. cerevisiae deletion strains, locus YKL085W, strain MDH1 (second series), active compounds read low 1.02 | S. cerevisiae deletion strains, locus YKL085W, strain MDH1, active compounds read low 1.02 | S. cerevisiae deletion strains, locus YKL160W, strain elf1, active compounds read low 0.974 | S. cerevisiae deletion strains, locus YKL190W, strain CNB1, active compounds read low 1 | S. cerevisiae deletion strains, locus YKR001C, strain vps1, active compounds read low 0.995 | S. cerevisiae deletion strains, locus YKR026C, strain gcn3, active compounds read low 0.982 | S. cerevisiae deletion strains, locus YKR091W, strain srl3, active compounds read low 0.97 | S. cerevisiae deletion strains, locus YLL001W, strain dnm1, active compounds read low 0.954 | S. cerevisiae deletion strains, locus YLL026W, active compounds read low 0.98 | S. cerevisiae deletion strains, locus YLL041C, strain sdh2, active compounds read low 0.987 | S. cerevisiae deletion strains, locus YLR027C, strain aat2, active compounds read low 0.992 | S. cerevisiae deletion strains, locus YLR039C, strain RIC1, active compounds read low 0.998 | S. cerevisiae deletion strains, locus YLR058C, strain SHM2, active compounds read low 1.01 | S. cerevisiae deletion strains, locus YLR102C, strain apc9, active compounds read low 0.99 | S. cerevisiae deletion strains, locus YLR113W, strain HOG1, active compounds read low 0.983 | S. cerevisiae deletion strains, locus YLR221C, strain rsa3, active compounds read low 0.968 | S. cerevisiae deletion strains, locus YLR258W, strain gsy2, active compounds read low 0.992 | S. cerevisiae deletion strains, locus YLR262C, strain YPT6 (second series), active compounds read low 0.958 | S. cerevisiae deletion strains, locus YLR262C, strain YPT6, active compounds read low 0.97 | S. cerevisiae deletion strains, locus YLR268W, strain sec22, active compounds read low 0.988 | S. cerevisiae deletion strains, locus YLR320W, strain mms22, active compounds read low 0.962 | S. cerevisiae deletion strains, locus YLR330W, strain CHS5, active compounds read low 1.01 | S. cerevisiae deletion strains, locus YLR342W, strain FKS1 (second series), active compounds read low 1.05 | S. cerevisiae deletion strains, locus YLR342W, strain FKS1, active compounds read low 0.981 | S. cerevisiae deletion strains, locus YLR357W, strain rsc2, active compounds read low 0.971 | S. cerevisiae deletion strains, locus YLR370C, strain arc18, active compounds read low 0.978 | S. cerevisiae deletion strains, locus YLR371W, strain rom2, active compounds read low 0.998 | S. cerevisiae deletion strains, locus YLR384C, strain iki3, active compounds read low 0.969 | S. cerevisiae deletion strains, locus YLR418C, strain cdc73, active compounds read low 0.923 | S. cerevisiae deletion strains, locus YML016C, strain PPZ1, active compounds read low 1 | S. cerevisiae deletion strains, locus YML032C, strain rad52, active compounds read low 1 | S. cerevisiae deletion strains, locus YML120C, strain ndi1, active compounds read low 0.956 | S. cerevisiae deletion strains, locus YML124C, strain tub3, active compounds read low 0.997 | S. cerevisiae deletion strains, locus YMR058W, strain fet3, active compounds read low 0.969 | S. cerevisiae deletion strains, locus YMR078C, strain ctf18, active compounds read low 1 | S. cerevisiae deletion strains, locus YMR125W, strain sto1, active compounds read low 0.962 | S. cerevisiae deletion strains, locus YMR129W, active compounds read low 0.989 | S. cerevisiae deletion strains, locus YMR205C, strain PFK2, active compounds read low 0.964 | S. cerevisiae deletion strains, locus YMR223W, strain ubp8, active compounds read low 1.02 | S. cerevisiae deletion strains, locus YMR231W, strain pep5, active compounds read low 0.985 | S. cerevisiae deletion strains, locus YMR263W, strain SAP30, active compounds read low 0.998 | S. cerevisiae deletion strains, locus YMR307W, strain GAS1, active compounds read low 1.07 | S. cerevisiae deletion strains, locus YNL067W, strain RPL9B, active compounds read low 0.999 | S. cerevisiae deletion strains, locus YNL071W, strain lat1, active compounds read low 0.991 | S. cerevisiae deletion strains, locus YNL128W, strain TEP1, active compounds read low 1.02 | S. cerevisiae deletion strains, locus YNL153C, strain GIM3, active compounds read low 0.989 | S. cerevisiae deletion strains, locus YNL183C, strain NPR1, active compounds read low 0.938 | S. cerevisiae deletion strains, locus YNL209W, strain ssb2, active compounds read low 0.984 | S. cerevisiae deletion strains, locus YNL233W, strain BNI4, active compounds read low 1.01 | S. cerevisiae deletion strains, locus YNL248C, strain rpa49, active compounds read low 0.998 | S. cerevisiae deletion strains, locus YNL250W, strain rad50, active compounds read low 1.01 | S. cerevisiae deletion strains, locus YNL271C, strain bni1, active compounds read low 1 | S. cerevisiae deletion strains, locus YNL298W, strain CLA4, active compounds read low 0.997 | S. cerevisiae deletion strains, locus YNL307C, strain MCK1, active compounds read low 1 | S. cerevisiae deletion strains, locus YNL322C, strain KRE1 (second series), active compounds read low 0.97 | S. cerevisiae deletion strains, locus YNL322C, strain KRE1, active compounds read low 1.01 | S. cerevisiae deletion strains, locus YNR049C, strain mso1, active compounds read low 0.971 | S. cerevisiae deletion strains, locus YNR052C, strain pop2, active compounds read low 1 | S. cerevisiae deletion strains, locus YOL006C, strain TOP1, active compounds read low 1.04 | S. cerevisiae deletion strains, locus YOL012C, strain htz1 0.732 | S. cerevisiae deletion strains, locus YOL147C, strain pex11, active compounds read low 1 | S. cerevisiae deletion strains, locus YOR001W, strain rrp6, active compounds read low 1.01 | S. cerevisiae deletion strains, locus YOR061W, strain CKA2, active compounds read low 1 | S. cerevisiae deletion strains, locus YOR069W, strain VPS5, active compounds read low 1 | S. cerevisiae deletion strains, locus YOR070C, strain gyp1, active compounds read low 0.973 | S. cerevisiae deletion strains, locus YOR080W, strain dia2, active compounds read low 0.964 | S. cerevisiae deletion strains, locus YOR083W, strain WHI5, active compounds read low 0.965 | S. cerevisiae deletion strains, locus YOR106W, strain vam3, active compounds read low 0.968 | S. cerevisiae deletion strains, locus YOR136W, strain idh2, active compounds read low 0.998 | S. cerevisiae deletion strains, locus YOR144C, strain elg1, active compounds read low 0.988 | S. cerevisiae deletion strains, locus YOR184W, strain ser1, active compounds read low 1.04 | S. cerevisiae deletion strains, locus YOR231W, strain MKK1, active compounds read low 1.04 | S. cerevisiae deletion strains, locus YOR265W, strain rbl2, active compounds read low 0.977 | S. cerevisiae deletion strains, locus YOR270C, strain vph1, active compounds read low 0.951 | S. cerevisiae deletion strains, locus YOR290C, strain snf2, active compounds read low 0.916 | S. cerevisiae deletion strains, locus YOR316C, strain cot1, active compounds read low 0.992 | S. cerevisiae deletion strains, locus YPL051W, strain arl3, active compounds read low 0.982 | S. cerevisiae deletion strains, locus YPL055C, strain LGE1, active compounds read low 0.99 | S. cerevisiae deletion strains, locus YPL078C, strain atp4, active compounds read low 0.983 | S. cerevisiae deletion strains, locus YPL106C, strain sse1, active compounds read low 0.946 | S. cerevisiae deletion strains, locus YPL240C, strain hsp82, active compounds read low 0.974 | S. cerevisiae deletion strains, locus YPL241C, strain CIN2, active compounds read low 0.995 | S. cerevisiae deletion strains, locus YPL256C, strain CLN2, active compounds read low 1.02 | S. cerevisiae deletion strains, locus YPR119W, strain clb2, active compounds read low 0.991 | S. cerevisiae deletion strains, locus YPR141C, strain kar3, active compounds read low 0.987 | S. cerevisiae deletion strains, locus YPR163C, strain tif3, active compounds read low 0.983 | S. cerevisiae deletion strains, locus YPR167C, strain met16, active compounds read low 0.981 | S. cerevisiae deletion strains, strain wtn01, active compounds read low 0.999 | S. cerevisiae strains, strain wild type, active compounds read low 1.01
